The source of these data is PubChem BioAssay (Tox21).

The structures appear in SMILES notation. Records with an inconclusive call do not appear. Unmarked numbers belong to inactive results. Unless noted, the call rests on the fitted dose curve; in most records, active means well fitted curve in the direction sought with a large enough effect in the repeat runs; inconclusive means weak or mixed curves; inactive means no such curve, though single readings can be large; an effect the other way counts as inactive or inconclusive.
On the % scale 0 is the no-effect control and ±100 the full control effect.

A short description of the first test: qHTS assay to identify small molecule agonists of the progesterone receptor (PR) signaling pathway - cell viability counter screen (AID 1346799; calls by dose curve; further: nearly all actives have a fitted effect of over 45% in size). To be noted: PR-UAS-bla HEK293T viability, CellTiter-Glo luminescence, 16 h; series mostly up to 92.4 µM; activity change, negative = cytotoxicity: at the top concentration. The gist of the method: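 Luminescence from CellTiter-Glo, added after the beta-lactamase FRET read in the same wells, gave cytotoxicity in PR-UAS-bla HEK293T cells treated with compounds for 16 hr at 37C.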
On to `N[C@H]1C(O)O[C@H](CO)[C@@H](O)[C@@H]1O` (stereo partly specified), for which the “activity change, negative = cytotoxicity” value was 6.41% [at 42.5 µM].

Regarding `C=C(C)C(=O)OCCOC1CC2CC1C1C=CCC21` (stereo unspecified), the “activity change, negative = cytotoxicity” value was -23%.

For the molecule `C=COCCCCO`, the “activity change, negative = cytotoxicity” value is 0.716%.

For the molecule `COC(=O)/C=C(\C)CCC=C(C)C`, the “activity change, negative = cytotoxicity” value is -1.4%.

For `CC(C)C(C)C`, the “activity change, negative = cytotoxicity” value is -3.61%.

As for `CC[N+](C)(CC)CC`, the “activity change, negative = cytotoxicity” value was 0.537%.

With `BrCCOc1ccccc1`, the “activity change, negative = cytotoxicity” value is 10.5%.

As to `CCCCC(CC)COC(=O)CC#N` (stereo unspecified), the “activity change, negative = cytotoxicity” value is 4.65%.

With `Cc1ccc2cccnc2c1`, the “activity change, negative = cytotoxicity” value was -12.9%.

`CCCCCCCCCCCCCCCCN(C)C`: the activity change, negative = cytotoxicity was -6.19% [at 8.39 µM].

Regarding `O=S(=O)(O)c1cc(I)c(O)c2ncccc12`, the “activity change, negative = cytotoxicity” value was -2.3% [at 42.5 µM].

Regarding `CCC(C)c1nccnc1OC` (stereo unspecified), the “activity change, negative = cytotoxicity” value is 8.47%.

As for `Clc1cc(Cl)c(Cl)c(Cl)c1Cl`, the “activity change, negative = cytotoxicity” value was 15.2%.

`COc1ccc(Cl)cc1C`: the “activity change, negative = cytotoxicity” value was -4.91%.

Turning to `O=Cc1ccccc1S(=O)(=O)O`, the “activity change, negative = cytotoxicity” value was -7.28%.

As for `O=c1[nH]c(=O)c2cn[nH]c2[nH]1`, the “activity change, negative = cytotoxicity” value is 26.9%.

`CC(C)(C)c1ccc(C(=O)CCCCl)cc1`: the “activity change, negative = cytotoxicity” value was -1.9% [at 42.5 µM].

With `O=C(O)Cc1c(Cl)ccc(Cl)c1Cl`, the “activity change, negative = cytotoxicity” value is -2.03%.

Turning to `C=CCON/C(CCC)=C1\C(=O)CC(C)(C)C(C(=O)OC)=C1O`, the “activity change, negative = cytotoxicity” value is 0.668%.

As for `C/C=C/C(=O)CCCC`, the “activity change, negative = cytotoxicity” value was -1.42%.

Regarding `CN1CCN(C(=O)C2CCCCC2)CC1`, the “activity change, negative = cytotoxicity” value was -3.47% [at 42.5 µM].

In the case of `Cc1nnc(C(=O)NC(C)(C)c2nc(C(=O)NCc3ccc(F)cc3)c(O)c(=O)n2C)o1`, the “activity change, negative = cytotoxicity” value is -0.191% [at 42.5 µM].

Turning to `COc1cc2nc(N3CCN(C(=O)C4CCCO4)CC3)nc(N)c2cc1OC` (stereo unspecified), the “activity change, negative = cytotoxicity” value is 8.23% [at 42.5 µM].

For `CC(=O)SCC(CC(=O)c1ccc(C)cc1)C(=O)O` (stereo unspecified), the “activity change, negative = cytotoxicity” value is -29% [at 42.5 µM].

For `CCc1ncc(C)[nH]1`, the “activity change, negative = cytotoxicity” value was 7.07%.

As to `CCN(CC)CC(=O)Oc1ccc(NC(C)=O)cc1`, the “activity change, negative = cytotoxicity” value was 4.53% [at 42.5 µM].

`CCN1CCN(C(=O)N[C@@H](C(=O)N[C@@H]2C(=O)N3[C@@H]2SC(C)(C)[C@H]3C(=O)O)c2ccccc2)C(=O)C1=O`: the “activity change, negative = cytotoxicity” value is 0.67% [at 42.5 µM].

The nature of another test: qHTS assay to identify small molecule antagonists of the TGF-beta/Smad signaling pathway - cell viability counter screen (AID 1346824). Further: nearly all actives have a fitted effect of over 50% in size. The conditions noted are these: SBE-bla HEK293T viability, CellTiter-Glo luminescence; series mostly up to 76.8 µM; viability change, negative = cytotoxic: at the top concentration. An outline of the steps:
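SBE-bla HEK 293T cells were plated overnight at 37 C, then given compounds in DMSO plus TGF-beta1 (added as 0.25 ng/mL solution) for 5 hr. After the bla read, CellTiter-Glo was added to the same wells and luminescence read after 30 min at room temperature.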
For the molecule `CCCCCCCCCCCCCCCC(=O)OC`, the viability change, negative = cytotoxic is 1.68% [at 15.8 µM].

On to `N[C@H]1C(O)O[C@H](CO)[C@@H](O)[C@@H]1O` (stereo partly specified), for which the “viability change, negative = cytotoxic” value was 6.86% [at 35.3 µM].

For the molecule `C=COCCCCO`, the “viability change, negative = cytotoxic” value was 19%.

For the molecule `COC(=O)c1ccc(C(=O)O)cc1`, the “viability change, negative = cytotoxic” value is -14.5%.

For the molecule `COC(=O)/C=C(\C)CCC=C(C)C`, the “viability change, negative = cytotoxic” value was 2.36%.

As for `CC(C)C(C)C`, the “viability change, negative = cytotoxic” value is -0.386%.

With `CCOC(=O)CN1CCCC1=O`, the “viability change, negative = cytotoxic” value was 2.1% [at 35.3 µM].

`CC[N+](C)(CC)CC`: the “viability change, negative = cytotoxic” value was 3.16%.

Consider `CCCCC(CC)COC(=O)CC#N` (stereo unspecified), for which the “viability change, negative = cytotoxic” value was -8.18%.

On to `CCCCCCCCCCCCCCCCN(C)C`, for which the viability change, negative = cytotoxic was 3.18% [at 6.97 µM].

Turning to `O=S(=O)(O)c1cc(I)c(O)c2ncccc12`, the “viability change, negative = cytotoxic” value is -0.191% [at 35.3 µM].

Turning to `CCC(C)c1nccnc1OC` (stereo unspecified), the “viability change, negative = cytotoxic” value is 2.98%.

Regarding `CCCCC(O)/C=C(C)/C=C/C=C/C(=O)N1CCCC1=O` (stereo unspecified), the “viability change, negative = cytotoxic” value is 5.84% [at 35.3 µM].

In the case of `Clc1cc(Cl)c(Cl)c(Cl)c1Cl`, the “viability change, negative = cytotoxic” value is 17.6%.

As to `CC(C)OCCO`, the “viability change, negative = cytotoxic” value is 1.73%.

For `O=Cc1ccccc1S(=O)(=O)O`, the “viability change, negative = cytotoxic” value is 0.656%.

Consider `O=c1[nH]c(=O)c2cn[nH]c2[nH]1`, for which the “viability change, negative = cytotoxic” value is -0.0647%.

Turning to `CC(C)(C)c1ccc(C(=O)CCCCl)cc1`, the “viability change, negative = cytotoxic” value is -0.446% [at 35.3 µM].

On to `CC(C)(C)NCC(O)COc1cccc2c1CCC(=O)N2` (stereo unspecified), for which the “viability change, negative = cytotoxic” value is -6.06% [at 35.3 µM].

Consider `CCC(C)(C)C`, for which the “viability change, negative = cytotoxic” value was 5.9%.

As for `C/C=C/C(=O)CCCC`, the “viability change, negative = cytotoxic” value was 3.48%.

Regarding `CN1CCN(C(=O)C2CCCCC2)CC1`, the “viability change, negative = cytotoxic” value is 2.15% [at 35.3 µM].

As to `COc1cc2nc(N3CCN(C(=O)C4CCCO4)CC3)nc(N)c2cc1OC` (stereo unspecified), the “viability change, negative = cytotoxic” value is 0.29% [at 35.3 µM].

With `CC(=O)SCC(CC(=O)c1ccc(C)cc1)C(=O)O` (stereo unspecified), the “viability change, negative = cytotoxic” value was -6.54% [at 35.3 µM].

Consider `CCc1ncc(C)[nH]1`, for which the “viability change, negative = cytotoxic” value is -6.65%.

With `CCN(CC)CC(=O)Oc1ccc(NC(C)=O)cc1`, the “viability change, negative = cytotoxic” value is 8.27% [at 35.3 µM].

A short description of another test: qHTS assay to identify small molecule agonists of the TGF-beta/Smad signaling pathway - cell viability counter screen (AID 1346829). Further: top concentration of the series differs between compounds; nearly all actives have a fitted effect of over 45% in size. The conditions noted are these: SBE-bla HEK293T viability, CellTiter-Glo luminescence, 5 h; series mostly up to 76.8 µM; activity change, negative = cytotoxicity: at the top concentration. The gist of the method:
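SBE-bla HEK 293T cells plated overnight, compound exposure 5 hr at 37 C. Viability read in the same wells by CellTiter-Glo luminescence after 30 min at room temperature, following the beta-lactamase read.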
On to `CCCCCCCCCCCCCCCC(=O)OC`, for which the activity change, negative = cytotoxicity was -0.944% [at 15.8 µM].

Take `N[C@H]1C(O)O[C@H](CO)[C@@H](O)[C@@H]1O` (stereo partly specified): the “activity change, negative = cytotoxicity” value is -7.76% [at 35.3 µM].

As to `C=C(C)C(=O)OCCOC1CC2CC1C1C=CCC21` (stereo unspecified), the “activity change, negative = cytotoxicity” value was 16.1%.

`C=COCCCCO`: the “activity change, negative = cytotoxicity” value was -5.35%.

`COC(=O)c1ccc(C(=O)O)cc1`: the “activity change, negative = cytotoxicity” value is 5.21%.

In the case of `COC(=O)c1cc(Cl)c(NC(C)=O)cc1OC`, the “activity change, negative = cytotoxicity” value was -9.66% [at 35.3 µM].

Take `COC(=O)/C=C(\C)CCC=C(C)C`: the “activity change, negative = cytotoxicity” value was 3.78%.

As for `CCO[Si](CC(C)C)(OCC)OCC`, the “activity change, negative = cytotoxicity” value was -6.41%.

On to `CC(C)C(C)C`, for which the “activity change, negative = cytotoxicity” value was 2.75%.

As for `CC1(C)S[C@@H]2[C@H](NC(=O)Cc3ccccc3)C(=O)N2[C@H]1C(=O)O` (tested in a mixture with another compound), the “activity change, negative = cytotoxicity” value was 2.57% [at 35.3 µM].

Consider `CCOC(=O)CN1CCCC1=O`, for which the “activity change, negative = cytotoxicity” value is -2.37% [at 35.3 µM].

On to `CC[N+](C)(CC)CC`, for which the “activity change, negative = cytotoxicity” value was -3.53%.

Regarding `Cc1ccc2cccnc2c1`, the “activity change, negative = cytotoxicity” value was 0.895%.

`CCCCCCCCCCCCCCCCN(C)C`: the activity change, negative = cytotoxicity is 16.2% [at 6.97 µM].

As to `O=S(=O)(O)c1cc(I)c(O)c2ncccc12`, the “activity change, negative = cytotoxicity” value was 0.894% [at 35.3 µM].

In the case of `CCC(C)c1nccnc1OC` (stereo unspecified), the “activity change, negative = cytotoxicity” value was 1.12%.

In the case of `Clc1cc(Cl)c(Cl)c(Cl)c1Cl`, the “activity change, negative = cytotoxicity” value was -2.29%.

Regarding `CC(C)OCCO`, the “activity change, negative = cytotoxicity” value was -6.72%.

Regarding `COc1ccc(Cl)cc1C`, the “activity change, negative = cytotoxicity” value is -11.5%.

On to `O=c1[nH]c(=O)c2cn[nH]c2[nH]1`, for which the “activity change, negative = cytotoxicity” value was 1.21%.

`CC(C)(C)c1ccc(C(=O)CCCCl)cc1`: the “activity change, negative = cytotoxicity” value is -4.57% [at 35.3 µM].

On to `O=C(O)Cc1c(Cl)ccc(Cl)c1Cl`, for which the “activity change, negative = cytotoxicity” value was 13.4%.

`CC(C)(C)NCC(O)COc1cccc2c1CCC(=O)N2` (stereo unspecified): the “activity change, negative = cytotoxicity” value was 7.32% [at 35.3 µM].

In the case of `CCC(C)(C)C`, the “activity change, negative = cytotoxicity” value was -9.47%.

Take `C=CCON/C(CCC)=C1\C(=O)CC(C)(C)C(C(=O)OC)=C1O`: the “activity change, negative = cytotoxicity” value is 5.45%.

`C/C=C/C(=O)CCCC`: the “activity change, negative = cytotoxicity” value is 0.214%.

For the molecule `CN1CCN(C(=O)C2CCCCC2)CC1`, the “activity change, negative = cytotoxicity” value is 1.32% [at 35.3 µM].

Take `CCCOc1ccc(C(=O)OCCN(CC)CC)cc1N`: the “activity change, negative = cytotoxicity” value is -3.28% [at 35.3 µM].

`COc1cc2nc(N3CCN(C(=O)C4CCCO4)CC3)nc(N)c2cc1OC` (stereo unspecified): the “activity change, negative = cytotoxicity” value is 0.0512% [at 35.3 µM].

With `CC(=O)SCC(CC(=O)c1ccc(C)cc1)C(=O)O` (stereo unspecified), the “activity change, negative = cytotoxicity” value was 20.9% [at 35.3 µM].

In the case of `CCc1ncc(C)[nH]1`, the “activity change, negative = cytotoxicity” value is -2.3%.

For the molecule `CCN(CC)CC(=O)Oc1ccc(NC(C)=O)cc1`, the “activity change, negative = cytotoxicity” value was 4.97% [at 35.3 µM].

In the case of `CCN1CCN(C(=O)N[C@@H](C(=O)N[C@@H]2C(=O)N3[C@@H]2SC(C)(C)[C@H]3C(=O)O)c2ccccc2)C(=O)C1=O`, the “activity change, negative = cytotoxicity” value was 0.885% [at 35.3 µM].
